# Values joined by “and” are separate entries in the source; they are usually repeats but may differ in a detail not shown here. Equal values may be shown once. Among all 5,500 compounds or so, about 2,000 (36%) were called active. Not shown: some 18% with an inconclusive outcome. The list shows a part of the results. Values without a mark were called inactive. No stated cut-off is given here; in the data, active means normalized growth mostly below about 0.91 (no sharp cut-off); inconclusive means no clear call, values can overlap the other calls; inactive means mostly above about 0.92.
# Test: chemical genetic growth profiling, strain panel (AID 1159580);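 further: tested at 20 µM; growth read once vehicle control cultures reached saturation at 30 °C; 1 = growth at the plate median or of vehicle wells; lower values mean less growth of the strain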
# Conditions: S. cerevisiae deletion strains, growth OD
smiles,measurement,setting,value
O=[N+]([O-])O[C@H]1CO[C@H]2[C@@H]1OC[C@H]2O[N+](=O)[O-],normalized growth,"locus YAL013W, strain DEP1, hits give low values",1.01
same,normalized growth,"locus YAL021C, strain ccr4, hits give low values",0.993
same,normalized growth,"locus YAL026C, strain drs2, hits give low values",1.01
same,normalized growth,"locus YAL030W, strain snc1, hits give low values",1
same,normalized growth,"locus YBL061C, strain skt5, hits give low values",1
same,normalized growth,"locus YBR009C, strain hhf1, hits give low values",1
same,normalized growth,"locus YBR021W, strain FUR4, hits give low values",1.01
same,normalized growth,"locus YBR023C, strain chs3, hits give low values",0.984
same,normalized growth,"locus YBR171W, strain sec66, hits give low values",0.993
same,normalized growth,"locus YBR229C, strain ROT2, hits give low values",1.01
same,normalized growth,"locus YBR231C, strain swc5, hits give low values",0.981
same,normalized growth,"locus YBR279W, strain paf1, hits give low values",0.978
same,normalized growth,"locus YCL011C, strain gbp2, hits give low values",0.99
same,normalized growth,"locus YCL016C, strain dcc1, hits give low values",0.97
same,normalized growth,"locus YCL029C, strain bik1, hits give low values",1.03
same,normalized growth,"locus YCL061C, strain MRC1, hits give low values",0.985
same,normalized growth,"locus YCL069W, strain vba3, hits give low values",0.999
same,normalized growth,"locus YCR088W, strain abp1, hits give low values",0.985
same,normalized growth,"locus YDL005C, strain med2, hits give low values",0.991
same,normalized growth,"locus YDL035C, strain GPR1, hits give low values",1.03
same,normalized growth,"locus YDL040C, strain nat1, hits give low values",0.999
same,normalized growth,"locus YDL074C, strain BRE1, hits give low values",1.01
same,normalized growth,"locus YDL101C, strain DUN1, hits give low values",1
same,normalized growth,"locus YDL134C, strain PPH21, hits give low values",1.01
same,normalized growth,"locus YDL185W, strain tfp1, hits give low values",1.01
same,normalized growth,"locus YDL192W, strain arf1, hits give low values",1.02
same,normalized growth,"locus YDR001C, strain nth1, hits give low values",0.991
same,normalized growth,"locus YDR069C, strain doa4, hits give low values",1
same,normalized growth,"locus YDR101C, strain arx1, hits give low values",0.989
same,normalized growth,"locus YDR137W, strain rgp1, hits give low values",0.971
same,normalized growth,"locus YDR159W, strain sac3, hits give low values",1.01
same,normalized growth,"locus YDR162C, strain NBP2, hits give low values",1.02
same,normalized growth,"locus YDR195W, strain ref2",0.977
same,normalized growth,"locus YDR297W, strain sur2, hits give low values",0.99
same,normalized growth,"locus YDR318W, strain mcm21, hits give low values",1.05
same,normalized growth,"locus YDR334W, strain swr1, hits give low values",0.991
same,normalized growth,"locus YDR335W, strain msn5, hits give low values",0.995
same,normalized growth,"locus YDR388W, hits give low values",1.02
same,normalized growth,"locus YDR392W, strain spt3, hits give low values",0.91
same,normalized growth,"locus YDR502C, strain sam2, hits give low values",1.03
same,normalized growth,"locus YEL003W, strain gim4, hits give low values",1
same,normalized growth,"locus YEL037C, strain rad23, hits give low values",0.995
same,normalized growth,"locus YEL061C, strain CIN8 (second series), hits give low values",0.99
same,normalized growth,"locus YEL061C, strain CIN8, hits give low values",1.01
same,normalized growth,"locus YER015W, strain faa2, hits give low values",1.01
same,normalized growth,"locus YER016W, strain bim1, hits give low values",1
same,normalized growth,"locus YER110C, hits give low values",1.02
same,normalized growth,"locus YER111C, strain swi4, hits give low values",0.979
same,normalized growth,"locus YER155C, strain BEM2 (second series), hits give low values",0.998
same,normalized growth,"locus YER155C, strain BEM2, hits give low values",1.01
same,normalized growth,"locus YER167W, strain BCK2, hits give low values",1.02
same,normalized growth,"locus YFR010W, strain ubp6, hits give low values",1
same,normalized growth,"locus YGL078C, strain dbp3, hits give low values",1.02
same,normalized growth,"locus YGL086W, strain mad1, hits give low values",1.01
same,normalized growth,"locus YGL167C, strain pmr1, hits give low values",1
same,normalized growth,"locus YGL173C, strain kem1, hits give low values",1
same,normalized growth,"locus YGL227W, strain vid30, hits give low values",0.986
same,normalized growth,"locus YGL240W, strain doc1, hits give low values",0.988
same,normalized growth,"locus YGL248W, strain PDE1, hits give low values",0.999
same,normalized growth,"locus YGL253W, strain hxk2, hits give low values",1.01
same,normalized growth,"locus YGR078C, strain PAC10, hits give low values",1.03
same,normalized growth,"locus YGR135W, strain pre9, hits give low values",1.04
same,normalized growth,"locus YGR252W, strain gcn5, hits give low values",1.3 [resistant] (active)
same,normalized growth,"locus YHR013C, strain ard1, hits give low values",0.971
same,normalized growth,"locus YHR027C, strain rpn1, hits give low values",0.998
same,normalized growth,"locus YHR030C, strain SLT2, hits give low values",1.01 and 0.95
same,normalized growth,"locus YHR079C, strain IRE1 (second series), hits give low values",1.02
same,normalized growth,"locus YHR079C, strain IRE1, hits give low values",0.956
same,normalized growth,"locus YHR094C, strain hxt1, hits give low values",1.02
same,normalized growth,"locus YHR129C, strain ARP1, hits give low values",1.01
same,normalized growth,"locus YHR142W, strain chs7, hits give low values",0.991
same,normalized growth,"locus YHR200W, strain rpn10, hits give low values",1.02
same,normalized growth,"locus YIL066C, strain RNR3, hits give low values",1.02
same,normalized growth,"locus YIL073C, strain SPO22, hits give low values",1.06
same,normalized growth,"locus YIL125W, strain kgd1, hits give low values",1.01
same,normalized growth,"locus YIR030C, strain dcg1, hits give low values",1.01
same,normalized growth,"locus YJL092W, strain hpr5, hits give low values",0.999
same,normalized growth,"locus YJL095W, strain BCK1 (second series), hits give low values",0.992
same,normalized growth,"locus YJL095W, strain BCK1, hits give low values",1.01 and 0.925
same,normalized growth,"locus YJL115W, strain asf1, hits give low values",0.991
same,normalized growth,"locus YJL129C, strain trk1, hits give low values",0.991
same,normalized growth,"locus YJL134W, strain LCB3, hits give low values",1.02
same,normalized growth,"locus YJL154C, strain vps35, hits give low values",0.998
same,normalized growth,"locus YJL164C, strain tpk1, hits give low values",0.988
same,normalized growth,"locus YJL166W, strain qcr8, hits give low values",0.984
same,normalized growth,"locus YJL168C, strain set2, hits give low values",1
same,normalized growth,"locus YJL187C, strain SWE1 (second series), hits give low values",1.01
same,normalized growth,"locus YJL187C, strain SWE1, hits give low values",1

# From PubChem BioAssay AID1159580 (chemical genetic matrix, 2015)
